KDM4E inh: qHTS Assay for Inhibitors of Human Jumonji Domain Containing 2E (JMJD2E) | JMJD2E catalytic domain, FDH-coupled NADH fluorescence (FDH is formaldehyde dehydrogenase) | Potency, µM (highest dose often 57.1 µM), without a hit: at the highest dose activity change, negative = inhibition, actives largely listed as inhibitors | 1.6% of 230,000 active | AID 2147, 2009; active = well fitted inhibition curve with a large enough effect, not every such curve was filed as active; inconclusive = small, poorly fitted or top-dose-only effect, or another doubt; inactive = no such curve, though single readings can be large or run the other way;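 also: potency is read from the fitted curve at half-maximal effect; 0% = wells with enzyme and -100% = buffer wells without enzyme; nearly all actives have a fitted effect of over 50% in size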
Target sequence (B2RXH2 1-337 limits assumed): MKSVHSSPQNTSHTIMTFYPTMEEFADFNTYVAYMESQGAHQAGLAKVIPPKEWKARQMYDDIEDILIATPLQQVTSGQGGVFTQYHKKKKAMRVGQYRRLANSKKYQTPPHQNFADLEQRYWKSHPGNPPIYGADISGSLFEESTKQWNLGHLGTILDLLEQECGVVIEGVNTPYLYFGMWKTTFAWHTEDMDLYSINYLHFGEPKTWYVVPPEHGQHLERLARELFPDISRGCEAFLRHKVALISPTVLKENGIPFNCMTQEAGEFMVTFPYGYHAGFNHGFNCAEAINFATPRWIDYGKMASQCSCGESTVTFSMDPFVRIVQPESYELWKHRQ
LMNA splice mod: qHTS Assay for Modulators of Lamin A Splicing; 0.01% of 200,000 active; Potency, µM (highest dose often 46.1 µM), for inactives: at the top dose ratio change, negative = inhibition, actives largely listed as inhibitors; HeLa LMNA splicing GFP/RFP minigene ratio, 48 h; active = well fitted inhibition curve with a large enough effect in the signal ratio, with a control signal flat, not every such curve was filed as active; inconclusive = small, poorly fitted or top-dose-only effect, or effect the other way, or a change in a side signal; the % refers to the signal ratio; also: potency is read from the fitted curve at half-maximal effect; % is scaled to controls: 0 for no effect and ±100 for the full control effect
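Read-out is the ratio of GFP to DsRed2 object intensity, acquired by 488 nm laser-scanning cytometry on HeLa lamin A-EGFP minigene reporter cells. Compound incubation 48 hrs at 37 °C in Opti-MEM with 2% FBS; DMSO 0.5% final.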
miR-21 act: qHTS Assay for Modulators of miRNAs and/orActivators of miR-21; Potency, µM (top dose mostly 38.3 µM), without a hit: at the highest dose activity change, positive = activation, usual class: activators; 340,000 tested, under 10 active; HeLa miR-21 FLuc reporter, luciferase, 48 h;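 also: % of control where 0% means no effect; miR-21 action dims this reporter so a rising signal means less miR-21 action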
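Using DMEM plus 10% FBS, HeLa miR-21-FLuc cells are incubated with test compounds (final up to about 40uM) for 48 hours; firefly luciferase signal is then imaged following reagent-mediated lysis.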
G9a inh: qHTS Assay for Inhibitors of Histone Lysine Methyltransferase G9a. G9a H3K9 monomethylation, AlphaScreen, 2 h. Potency, µM (titrated, usually from 102 µM), for the others: at the highest dose activity, negative = inhibition, actives largely listed as inhibitors. AID 504332, 2011. 8.8% of 350,000 active. Histone-lysine N-methyltransferase EHMT2 (Homo sapiens), Q96KQ7; also: potency is read from the fitted curve at half-maximal effect; % is scaled to controls: 0 for no effect and ±100 for the full control effect; nearly all actives have a fitted effect of over 75% in size
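AlphaScreen read-out: biotin-H3K9 peptide (500 nM) methylation by 20 nM enzyme with 20 uM SAM, 2 h at room temperature after 15 min compound preincubation; anti-monomethyl H3K9 antibody plus donor/acceptor beads, 10 min dark.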
Sfp PPTase inh: qHTS Assay for Inhibitors of Bacillus subtilis Sfp phosphopantetheinyl transferase (PPTase); 4'-phosphopantetheinyl transferase ffp (Bacillus subtilis), Q9F4F7; Biochemical Sfp PPTase activity, qHTS; Potency, µM, for the others: largest response in the series, negative = inhibition, actives largely listed as inhibitors; 3.5% of 310,000 active; AID 1490, 2009;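 also: the enzyme is Sfp with the accession as filed and its product quenches rhodamine fluorescence; potency is read from the fitted curve at half-maximal effect; 0% = enzyme reaction without inhibitor and -100% = no enzyme wells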
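Compounds were incubated with enzyme (final 15 nM) for 15 min at room temperature before substrate addition started the reaction. Fluorescence at 525 nm excitation, 598 nm emission was recorded immediately and after 30 minutes.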
ALDH1A1 inh: qHTS Assay for Inhibitors of Aldehyde Dehydrogenase 1 (ALDH1A1); Purified ALDH1A1, NADH fluorescence, propionaldehyde substrate; Potency, µM (doses to about 75.3 µM), for inactives: at the top dose activity, negative = inhibition, actives largely listed as inhibitors; AID 1030, 2008; 7.3% of 220,000 active; active = well fitted inhibition curve with a large enough effect, not every such curve was filed as active; inconclusive = small, poorly fitted or top-dose-only effect, or another doubt; inactive = no such curve, though single readings can be large or run the other way;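 also: potency is read from the fitted curve at half-maximal effect; plate controls were no enzyme wells and a reference inhibitor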
* hit, by the source's call; ? = inconclusive; . = no result given; [ ] = remark or other dose. An excerpt weighted towards active compounds, which were near 13% of everything screened. Unless noted, calls follow the shape of the dose curve; as a rule, active = well fitted curve in the direction sought with a large enough effect; inconclusive = small, poorly fitted or top-dose-only effect, or another doubt; inactive = no such curve, though single readings can be large; an effect the other way counts as inactive or inconclusive.

SMILES	KDM4E inh	LMNA splice mod	miR-21 act	G9a inh	Sfp PPTase inh	ALDH1A1 inh
CCCn1c(SCc2nc(-c3ccc(OC)c(OC)c3)no2)nnc1-c1ccccc1	.	.	15.2%	2.1%[59 µM]	.	.
O=[N+]([O-])c1cccc(/C=N\N2CCN(Cc3ccccc3Cl)CC2)c1	-24.1%	?	-24.6%	10µM*	-6.7%	?
COc1cccc(/C=C2/Sc3ccc(C(=O)NCCN4CCCC4)cc3NC2=O)c1	.	.	29.0%	?	-25.4%	.
Cc1nn(-c2ccccc2)c(N2CCCC2)c1/C=N/NC(=O)c1cc2ccccc2cc1O	-3.7%	?	-3.5%	17.7%	3.5%	5.1%
C=CCN(CC=C)C(=O)c1ccc(OC2CCN(S(=O)(=O)N(C)C)CC2)cc1	-7.5%	.	-24.4%	10.0%	2.7%	-8.4%
COCCCNC(=O)c1ccc(-n2nc(C(F)(F)F)cc2-c2cccs2)cc1	7.3%	?	7.7%	-28.5%[12.7 µM]	-2.9%	20µM*
Cc1ccc(-n2cc3c(=O)n(C)c(=O)n(C)c3c2)cc1C	-11.5%	-0.9%	-20.6%	44.7µM*	-21.4%	14.1µM*
CN(CC(CC(=O)Nc1nncs1)c1ccccc1)S(=O)(=O)c1ccc(Br)cc1 (stereo not given)	-5.3%	-2.4%	1.3%	?	4.0%	12.6µM*
COc1ccc(CNC(=O)c2ccc3c(c2)N(Cc2cc(C)ccc2C)C(=O)CS3)cc1	.	.	-1.7%	6.9%[59 µM]	.	.
COCCCn1c(=S)[nH]c2sc3c(c2c1=O)CCCS3	-21.9%	?	-37.1%	4.47µM*	35.5µM*	25.1µM*
CC1CCN(c2nn3c(=O)c(C(=O)NC(C)C)cnc3s2)CC1	.	.	-7.2%	4.5%[59 µM]	.	.
Cc1nnc(NN)n(N)c1=O	?	.	0.4%	.	10µM*	?
CCOC(=O)c1ccc(NC(=O)CCc2c(C)nc3nc[nH]n3c2=O)cc1	.	.	2.7%	-5.8%[59 µM]	.	.
COc1cc(-c2nc(-c3ccc(Br)o3)no2)cc(OC)c1OC	?	7.1%	-2.8%	-9.2%	-7.3%	-4.3%
O=C(COc1ccccc1)Nc1nnc2n1CCS2	.	-3.0%[46 µM]	-6.7%	1.41µM*	.	.
COc1ccc(C2N(c3cc(Cl)ccc3OC)C(=O)C3CCCN32)cc1 (stereo not given)	-5.5%	-4.4%	-10.7%	?	-21.1%	10µM*
Cc1ccc(-c2nc(C)c(CCNS(=O)(=O)c3ccc(F)c(C(F)(F)F)c3)s2)cc1	.	?	-9.2%	2.1%[59 µM]	.	.
CC(NC(=O)c1ccc(OC2CCN(Cc3ccccn3)CC2)cc1)c1nccs1 (stereo not given)	.	.	-0.5%	31.0%	10.7%	.
Cc1cc(C)c(NC(=O)CCn2c(=O)c3cccn3c3ccccc32)c(C)c1	.	?	17.4%	-10.0%[59 µM]	.	.
Fc1ccc(CNC(=S)Nc2ccccc2F)cc1	.	.	-3.4%	.	-3.7%	.
O=C(Nc1ccc2c(c1)OCO2)C1CCN(Cc2cc3c(cc2O)OCO3)CC1	.	.	-3.7%	31.6µM*	5.7%	.
Cn1cc(C2=C(c3cn(CCCSC(=N)N)c4ccccc34)C(=O)NC2=O)c2ccccc21	-5.7%	.	.	7.94µM*	50.1µM*	-5.0%
Cc1ccc2sc(N(CCCN(C)C)C(=O)c3ccc(Br)s3)nc2c1C	-4.6%	?	-1.6%	35.5µM*	-28.3%	5.9%
C=CCn1c(-c2sc3nc(C)cc(C)c3c2N)n[nH]c1=S	?	.	-9.3%	7.94µM*	7.8%	.
COc1ccc(NC(=O)CSc2nnc(NC(=O)C3CCC3)s2)c(OC)c1	.	.	8.0%	9.4%	5.8%	.
Cc1csc2nc(CSc3nc4ccccc4o3)c(Br)n12	-0.2%	0.6%	-74.0%	?	-12.0%	22.4µM*
CCOC(=O)C1CCN(S(=O)(=O)c2ccc3oc(=O)ccc3c2)CC1	.	.	0.0%	8.7%	5.0%	.

Source: PubChem
